The values below come from PubChem BioAssay.

Experiment [1] relates to Plasmodium falciparum Sir2 (PF13_0152, Sir2A). The experiment is described as follows: Plasmodium falciparum Sir2A binding compounds – biochemical, small-molecule microarray, 635 nm fluorescence, primary screen (AID 1098).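 Note: score merges spot fluorescence intensity with its signal-to-noise ratio.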 The conditions noted are these: fluorescence 635 nm, higher = more signal.
Experiment [2] in a line: probe aDKK1 binding to arrayed compounds – biochemical, biotinylated probe, 635/667 nm fluorescence, primary screen (AID 1099).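 Note: score merges 667nm spot fluorescence with signal to noise across triplicate slides.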 The conditions noted are these: small-molecule microarray, higher = more signal.
Experiment [3] can be described thus: probe aCHRDL2 binding to arrayed compounds – biochemical, biotinylated probe, 635/667 nm fluorescence, primary screen (AID 1100). The conditions noted are these: small-molecule microarray, higher = more signal.
Experiment [4] can be described thus: change in splice reporter luminescence, either direction, cell-based, HEK293, spliceosome inhibition project, primary screen (AID 1101).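 Note: HEK293 cells carrying a splicing-competent luciferase reporter gene; test concentration not given here.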 The note with it: HEK293 splicing luciferase reporter, 24 h, higher = more signal, called active from +8 up or from −8 down. (In general: In a reporter assay the amount or activity of a reporter protein is the signal.)
Experiment [5] concerns the target Fibroblast growth factor 10 (Homo sapiens) (UniProt O15520). The experiment is described as follows: compounds binding fibroblast growth factor 10 – biochemical, small-molecule microarray, 635 nm fluorescence, primary screen (AID 1102). The note with it: FGF10 binding, fluorescence 635 nm, higher = more signal.
For experiment [6], the system named is glycogen synthase kinase-3 (GSK3A per assay name; protocol says GSK3B). The experiment is described as follows: compounds binding glycogen synthase kinase-3 – biochemical, small-molecule microarray, 635 nm fluorescence, GSK3A, primary screen (AID 1103). Note: the record names both GSK3A and GSK3B. The note with it: fluorescence 635 nm, higher = more signal.
Experiment [7] concerns the target Epidermal growth factor receptor (Homo sapiens) (UniProt P00533). The experiment is described as follows: compounds binding epidermal growth factor receptor – biochemical, small-molecule microarray, 635 nm fluorescence, primary screen (AID 1104).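 Note: score merges 667 nm emission intensity with spot signal to noise over triplicate slides.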 The conditions noted are these: EGFR binding, higher = more signal.
In experiment [8] the target is Follistatin-related protein 3 (Homo sapiens) (UniProt O95633). The experiment is described as follows: compounds binding follistatin-related protein 3 – biochemical, small-molecule microarray, 635 nm fluorescence, primary screen (AID 1105).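 Note: score merges emission near 667 nm and signal to noise per printed spot across three slides.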 The note with it: FSTL3 binding, higher = more signal.
Experiment [9] concerns the target Dickkopf-related protein 1 (Homo sapiens) (UniProt O94907). The experiment is described as follows: small molecules binding DKK1 protein – biochemical, small-molecule microarray, 635 nm fluorescence scan, primary screen (AID 1106).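 Note: score merges emission near 667 nm with signal to noise over three replicate slides.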 The conditions noted are these: higher = more signal.
Experiment [10] deals with Inhibin beta A chain (activin A). The experiment can be described thus: small molecules binding activin A – biochemical, small-molecule microarray, 635 nm fluorescence scan, primary screen (AID 1107).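 Note: mouse activin A protein probed at 4.33 µg/mL on printed slides; score merges bound-protein fluorescence near 667 nm with spot signal-to-noise.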 The note with it: INHBA, higher = more signal.
For experiment [11], the system named is Human papillomavirus type 1a protein E7 (residues 44-93). The experiment can be described thus: small molecules binding HPV E7 44-93 – biochemical, small-molecule microarray, residues 44-93, 635 nm fluorescence, primary screen (AID 1108).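 Note: E7 fragment applied at 1 µg/mL in TBST for 1 h at 4 C; score combines spot fluorescence with its signal to noise ratio.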 The conditions noted are these: fluorescence 635 nm, higher = more signal.
Experiment [12] is described as follows: hepatitis C replication reporter changes, two-sided – Huh7 cells, luciferase reporter, HCV replication inhibitor project, primary screen (AID 1109).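 Note: huh7 hepatoma cells harbouring a luciferase neomycin HCV replicon reporter; luciferase luminescence as measure of HCV replicon replication; test concentration not given here.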 The note with it: Huh7 HCV replicon luciferase reporter, 48 h; higher = more signal.
For experiment [13], the target named is Left-right determination factor 2 (Homo sapiens) (UniProt O00292). The experiment is described as follows: small molecules binding LEFTY2 protein – biochemical, small-molecule microarray, 635 nm fluorescence scan, primary screen (AID 1110). The note with it: higher = more signal.
In experiment [14] the target is Calmodulin-1 (Homo sapiens) (UniProt P0DP23). The experiment is described as follows: small molecules binding calmodulin-1 with EGTA – biochemical, small-molecule microarray, Cy5-labelled CALM1, profiling panel (AID 1111).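 Note: labelled calmodulin applied in Tris saline Tween buffer holding calcium plus EGTA and DTT.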 The conditions noted are these: Cy5-CALM1 binding fluorescence, higher = more signal.
For experiment [15] the target is unchanged. The experiment is described as follows: small molecules binding Ca-loaded calmodulin-1 – biochemical, small-molecule microarray, Cy5-labelled CALM1, plus calcium, artefact control for SMM control-protein annotation, profiling panel (AID 1112).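 Note: score merges spot fluorescence with signal to noise from triplicate slides.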 The conditions noted are these: Cy5-CALM1 binding fluorescence, higher = more signal.
The nature of experiment [16]: probe aWnt5a binding to arrayed compounds – biochemical, biotinylated probe, 635/667 nm fluorescence, primary screen (AID 1113).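 Note: score merges 667 nm fluorescence intensity with signal-to-noise per printed feature.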 The conditions noted are these: small-molecule microarray, higher = more signal.
Experiment [17] can be described thus: probe aShh binding to arrayed compounds – biochemical, biotinylated probe, 635/667 nm fluorescence, primary screen (AID 1114).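 Note: probe is biotin-labelled aShh protein from a stem cell growth factor screen; measures binding of labelled protein to compounds printed on the slide; score merges feature fluorescence at 667 nm with signal-to-noise.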 The conditions noted are these: small-molecule microarray, higher = more signal.
Experiment [18] is described as follows: probe aNog binding to arrayed compounds – biochemical, biotinylated probe, 635/667 nm fluorescence, primary screen (AID 1115).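 Note: probe is biotinylated aNog protein used at 0.15 µg/mL for 1 h at 4 C; z-score combines 667 nm fluorescence of each spot with its signal to noise.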 The note with it: small-molecule microarray, higher = more signal.
The target in experiment [19] is Torsin-1A-interacting protein 1 (Homo sapiens) (UniProt Q5JTV8). The experiment is described as follows: compound microarray binding of lysate hLAP1 – cell lysate, small-molecule microarray, COS7 lysate, 635/667 nm fluorescence, primary screen (AID 1116). The conditions noted are these: 635 nm fluorescence, higher = more signal.
The target of experiment [20] is Alpha-bungarotoxin (Bungarus multicinctus) (UniProt P60615). The experiment can be described thus: compounds binding labelled alpha-BTX control protein – biochemical, small-molecule microarray, Alexa647 label, 635/667 nm fluorescence, artefact control for SMM control protein annotation, profiling panel (AID 1117). The note with it: alpha-BTX-A647 binding fluorescence, higher = more signal.

Structures are written as SMILES. The source made the active and inactive calls.

Chain of Fibroblast growth factor 10 (Homo sapiens) (O15520 whole entry, looked up): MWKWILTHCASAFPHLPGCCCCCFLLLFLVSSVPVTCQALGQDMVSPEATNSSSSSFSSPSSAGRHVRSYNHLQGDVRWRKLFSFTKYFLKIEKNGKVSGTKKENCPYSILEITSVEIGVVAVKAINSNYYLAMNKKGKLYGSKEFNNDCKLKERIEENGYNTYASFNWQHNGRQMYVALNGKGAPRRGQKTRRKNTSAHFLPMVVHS
Chain of Epidermal growth factor receptor (Homo sapiens) (P00533 whole entry, looked up): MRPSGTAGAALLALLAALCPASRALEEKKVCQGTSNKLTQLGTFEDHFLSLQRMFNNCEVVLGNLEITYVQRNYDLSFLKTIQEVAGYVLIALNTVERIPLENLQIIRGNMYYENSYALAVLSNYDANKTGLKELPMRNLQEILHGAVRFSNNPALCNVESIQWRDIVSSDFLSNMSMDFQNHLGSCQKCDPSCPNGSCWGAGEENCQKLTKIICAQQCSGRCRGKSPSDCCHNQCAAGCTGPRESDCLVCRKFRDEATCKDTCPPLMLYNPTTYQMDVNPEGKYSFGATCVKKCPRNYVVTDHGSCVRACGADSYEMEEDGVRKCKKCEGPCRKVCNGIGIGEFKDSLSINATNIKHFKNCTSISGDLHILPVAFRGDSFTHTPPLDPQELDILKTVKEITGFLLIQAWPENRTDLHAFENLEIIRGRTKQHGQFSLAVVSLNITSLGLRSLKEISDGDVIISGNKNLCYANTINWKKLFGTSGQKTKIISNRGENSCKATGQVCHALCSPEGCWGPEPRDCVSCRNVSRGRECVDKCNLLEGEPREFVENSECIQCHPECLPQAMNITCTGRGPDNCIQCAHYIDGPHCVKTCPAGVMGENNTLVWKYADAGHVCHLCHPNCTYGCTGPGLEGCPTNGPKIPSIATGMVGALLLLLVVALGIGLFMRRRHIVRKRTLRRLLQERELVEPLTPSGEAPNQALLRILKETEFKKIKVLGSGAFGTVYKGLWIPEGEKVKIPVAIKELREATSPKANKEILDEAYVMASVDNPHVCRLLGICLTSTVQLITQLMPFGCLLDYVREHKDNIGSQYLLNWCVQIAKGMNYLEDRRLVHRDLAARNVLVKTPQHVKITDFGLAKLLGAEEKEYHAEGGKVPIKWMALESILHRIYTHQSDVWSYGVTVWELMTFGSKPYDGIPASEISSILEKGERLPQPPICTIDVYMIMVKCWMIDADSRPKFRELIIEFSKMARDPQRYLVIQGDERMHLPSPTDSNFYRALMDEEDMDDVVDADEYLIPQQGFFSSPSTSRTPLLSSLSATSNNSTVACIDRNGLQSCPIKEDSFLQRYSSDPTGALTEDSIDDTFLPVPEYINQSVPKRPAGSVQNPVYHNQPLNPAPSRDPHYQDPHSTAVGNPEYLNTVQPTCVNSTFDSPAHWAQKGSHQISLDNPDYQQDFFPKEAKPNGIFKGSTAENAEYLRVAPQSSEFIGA
Chain of Left-right determination factor 2 (Homo sapiens) (O00292 whole entry, looked up): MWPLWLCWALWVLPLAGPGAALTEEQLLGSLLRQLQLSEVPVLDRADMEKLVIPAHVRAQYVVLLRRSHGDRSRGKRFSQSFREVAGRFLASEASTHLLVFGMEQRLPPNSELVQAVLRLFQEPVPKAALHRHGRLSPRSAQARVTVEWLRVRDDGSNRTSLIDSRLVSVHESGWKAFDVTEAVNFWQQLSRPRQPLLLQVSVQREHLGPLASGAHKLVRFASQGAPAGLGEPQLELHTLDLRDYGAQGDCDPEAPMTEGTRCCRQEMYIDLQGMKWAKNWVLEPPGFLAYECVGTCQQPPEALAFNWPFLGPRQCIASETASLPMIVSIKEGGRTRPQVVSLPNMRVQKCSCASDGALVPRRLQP
Chain of Follistatin-related protein 3 (Homo sapiens) (O95633 whole entry, looked up): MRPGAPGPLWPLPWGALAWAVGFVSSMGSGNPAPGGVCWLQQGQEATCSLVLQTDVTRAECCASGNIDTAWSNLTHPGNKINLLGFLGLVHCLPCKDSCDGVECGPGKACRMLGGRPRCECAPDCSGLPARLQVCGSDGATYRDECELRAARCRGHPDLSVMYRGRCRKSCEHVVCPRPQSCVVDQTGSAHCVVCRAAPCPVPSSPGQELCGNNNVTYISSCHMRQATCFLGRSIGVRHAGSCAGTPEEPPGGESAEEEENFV
Chain of Dickkopf-related protein 1 (Homo sapiens) (O94907 whole entry, looked up): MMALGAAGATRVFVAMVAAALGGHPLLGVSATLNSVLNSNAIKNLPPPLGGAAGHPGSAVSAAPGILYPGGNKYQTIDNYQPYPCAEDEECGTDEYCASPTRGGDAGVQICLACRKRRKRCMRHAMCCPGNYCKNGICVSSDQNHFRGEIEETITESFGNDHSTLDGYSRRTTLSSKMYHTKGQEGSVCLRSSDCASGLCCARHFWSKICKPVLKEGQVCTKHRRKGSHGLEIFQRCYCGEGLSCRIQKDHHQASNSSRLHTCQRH
Chain of Torsin-1A-interacting protein 1 (Homo sapiens) (Q5JTV8 whole entry, looked up): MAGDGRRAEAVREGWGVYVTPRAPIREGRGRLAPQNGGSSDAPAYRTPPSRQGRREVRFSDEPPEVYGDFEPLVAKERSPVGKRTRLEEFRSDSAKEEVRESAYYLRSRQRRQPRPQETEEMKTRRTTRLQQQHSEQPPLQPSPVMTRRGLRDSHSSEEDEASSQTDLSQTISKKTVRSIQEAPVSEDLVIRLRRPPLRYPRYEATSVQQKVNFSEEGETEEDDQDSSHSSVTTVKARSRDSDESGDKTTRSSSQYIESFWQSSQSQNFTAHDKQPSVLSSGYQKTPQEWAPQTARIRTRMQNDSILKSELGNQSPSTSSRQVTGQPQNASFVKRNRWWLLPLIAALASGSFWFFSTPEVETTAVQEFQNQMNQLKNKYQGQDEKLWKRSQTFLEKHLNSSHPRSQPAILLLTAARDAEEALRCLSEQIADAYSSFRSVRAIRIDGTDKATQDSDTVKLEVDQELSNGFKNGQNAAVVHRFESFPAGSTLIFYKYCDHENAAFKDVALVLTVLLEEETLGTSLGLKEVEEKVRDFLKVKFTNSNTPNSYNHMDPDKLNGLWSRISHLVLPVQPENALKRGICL
Chain of Alpha-bungarotoxin (Bungarus multicinctus) (P60615 whole entry, looked up): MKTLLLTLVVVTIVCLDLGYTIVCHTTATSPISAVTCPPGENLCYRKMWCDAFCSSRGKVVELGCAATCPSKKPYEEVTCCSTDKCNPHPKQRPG

Take `COC(=O)c1c2oc(c1C(=O)OC)C(=O)N1CCC[C@H]1Cn1nncc1CN(Cc1ccccc1)C(=O)N[C@H](CO)CC2`: the composite z-score in experiment [1] is 0.614; in experiment [2], -0.304; in experiment [3] it was -0.0048; in experiment [5], 0.627; in experiment [6], -0.103; in experiment [7] it was 0.327. In addition, the composite z-score in [8] was -0.0361; in [9], -0.113; in [10], 0.309; in [11], 0.289; in [13], 0.239; in [14], 0.724. Besides, the composite z-score in experiment [15] was 0.169; in [16] it was -0.0738; in experiment [17] it was -0.221; in [18] it was -0.296; in experiment [19] it was -0.285; in experiment [20], -0.524. Further, the results for the z-score in experiment [4] and in experiment [12] were 0.733 (inactive) and 0.253, respectively.
Consider `C=CC1c2cc(O)c(OC)cc2CCN1Cc1ccc([N+](=O)[O-])o1` (stereo not given), for which the composite z-score in [1] is 1.19; in experiment [2] it was 0.819; in experiment [3] it was 0.826; in experiment [5], 0.367; in experiment [6], -0.128; in experiment [7], -0.841. Besides, the composite z-score is -0.15 in [8]; -0.641 in experiment [9]; 0.87 in experiment [10]; 0.0967 in [11]; -0.54 in [13]; 1.15 in experiment [14]. In addition, the composite z-score in [15] was determined as 1.18; in experiment [16] it was 0.0306; in experiment [17], 0.13; in [18] it was 0.57; in [19], 1.82; in [20], 0.899. Besides, the z-score in experiment [4] is -0.109 (inactive); in [12], 0.366.
`COCCOC(=O)N1C(=O)[C@@]2(c3cc(C#CCC(C(=O)OC)C(=O)OC)ccc31)[C@H](C(=O)NC[C@H](O)c1ccccc1)[C@H]1C(=O)O[C@H](c3ccccc3)[C@H](c3ccccc3)N1[C@@H]2c1ccc(O)cc1`: the composite z-score in experiment [1] was 1.17; in [2] it was -0.0319; in experiment [3], 0.521; in [5], 0.923; in [6], 1.22; in experiment [7], -0.239. In addition, the composite z-score is 0.186 in experiment [8]; -0.224 in [9]; -0.29 in [10]; 1.37 in experiment [11]; 0.102 in experiment [13]; 1.65 in experiment [14]. Besides, the composite z-score is 0.247 in [15]; -0.0194 in [16]; -0.0146 in experiment [17]; -0.038 in experiment [18]; 1.37 in experiment [19]; 0.195 in experiment [20]. Also, the figures for the z-score in [4] and in experiment [12] were 0.556 (inactive) and -0.545, respectively.
As to `CCOC(=O)C1=CC[C@@H](c2ccccc2)N(S(=O)(=O)c2ccc(C)cc2)[C@H]1C=Cc1ccccc1`, the composite z-score is 1.66 in experiment [1]; 0.37 in experiment [2]; 1.03 in experiment [3]; 0.322 in experiment [5]; 0.193 in experiment [6]; -0.647 in experiment [7]. Moreover, the composite z-score is -0.745 in experiment [8]; -0.548 in experiment [9]; 0.58 in experiment [10]; 0.261 in experiment [11]; -0.481 in experiment [13]; 0.401 in [14]. For the same compound, the composite z-score in [15] is -0.401; in experiment [16], 0.127; in [17], -0.13; in [18] it was -0.5; in experiment [19], 0.381; in experiment [20] it was 0.621. For the same compound, the results for the z-score in [4] and in experiment [12] were 0.151 (inactive) and -1.83, respectively.
As to `CC(C)C(=C=CC[C@@H](O)c1cccc(OCCO)c1)C[C@@H](O)COCc1ccccc1`, the composite z-score is 1.04 in experiment [1]; -0.119 in experiment [2]; -0.118 in experiment [3]; 0.543 in experiment [5]; -0.174 in experiment [6]; -0.208 in experiment [7]. In addition, the composite z-score in experiment [8] is 0.178; in experiment [9] it was -0.445; in experiment [10], 0.198; in experiment [11], -0.83; in [13], 0.136; in [14] it was 0.275. For the same compound, the composite z-score in experiment [15] was 0.265; in [16], -0.141; in experiment [17], 0.0469; in experiment [18] it was -0.298; in [19] it was 0.0535; in [20], 0.0211. Also, the z-score in experiment [4] is -0.952 (inactive); in experiment [12] it was -0.0464.
